# Laboratory results as given in the supplement of paper PMC3334620.
# In all, about 33,000 sequences were measured (“E-score (-0.5 to 0.5)”: median about -0.021, highest 2% from about 0.32 on). The full list was thinned out, with the highest values kept by preference.
# Biological target: T1, Zap1 (UniProt P47043)
# T1 sequence: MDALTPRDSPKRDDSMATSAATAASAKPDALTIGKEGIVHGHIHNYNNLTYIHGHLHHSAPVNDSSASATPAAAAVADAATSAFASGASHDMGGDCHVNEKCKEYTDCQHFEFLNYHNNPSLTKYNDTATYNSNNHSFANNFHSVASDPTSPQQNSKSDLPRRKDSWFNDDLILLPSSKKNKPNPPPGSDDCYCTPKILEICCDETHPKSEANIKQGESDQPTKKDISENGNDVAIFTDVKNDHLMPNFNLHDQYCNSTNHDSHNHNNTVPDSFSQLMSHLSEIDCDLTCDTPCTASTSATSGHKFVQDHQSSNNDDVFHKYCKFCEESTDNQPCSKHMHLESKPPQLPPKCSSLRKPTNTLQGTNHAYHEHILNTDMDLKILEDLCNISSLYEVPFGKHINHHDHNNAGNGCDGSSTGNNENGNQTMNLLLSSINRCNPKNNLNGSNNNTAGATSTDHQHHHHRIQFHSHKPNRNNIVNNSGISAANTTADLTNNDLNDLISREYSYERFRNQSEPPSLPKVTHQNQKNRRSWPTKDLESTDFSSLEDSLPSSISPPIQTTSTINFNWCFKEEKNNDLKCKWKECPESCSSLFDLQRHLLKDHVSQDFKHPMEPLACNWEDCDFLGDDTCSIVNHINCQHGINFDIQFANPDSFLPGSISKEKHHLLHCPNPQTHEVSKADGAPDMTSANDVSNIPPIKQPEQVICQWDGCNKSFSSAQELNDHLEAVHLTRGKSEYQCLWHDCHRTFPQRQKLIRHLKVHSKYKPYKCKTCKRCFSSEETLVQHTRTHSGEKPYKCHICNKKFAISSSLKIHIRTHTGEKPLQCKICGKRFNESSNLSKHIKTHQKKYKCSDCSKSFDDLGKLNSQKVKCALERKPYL
# Assay: PBM E-score (8-mer binding enrichment) (E-score (-0.5 to 0.5)); higher = stronger / more preferred TF binding
# Settings: protein concentration: 200 nM; construct: GST-full length
# Method in brief: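 Each ungapped eight-base word and its reverse complement, pooled, received an E-score from the Universal PBM Analysis Suite. Underlying scans, normalised with masliner, recorded fluorescent anti-GST bound to GST-tagged yeast transcription factors. These were applied at about 100-200 nM to universal all-10-mer Agilent arrays double-stranded by primer extension.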
row,Sequence,PBM E-score
1,AAGGTACA,0.223
2,ACCCCATA,0.373
3,CGGTCCCA,-0.0137
4,ACCCTTCT,0.272
5,AAGTTGCT,-0.0577
6,GGGGTACC,0.424
7,ATGAGCGG,-0.167
8,CCCTTGAC,0.193
9,TCCACGAA,0.111
10,CGGTTTCA,0.03
11,AATACCCC,0.237
12,GGTCATAA,0.379
13,AAGTTGCG,0.0515
14,CGGGATCC,-0.0153
15,CACCTTAA,0.207
16,AGTCATGA,0.0992
17,ACCCCTTC,0.234
18,CCGCCCCG,0.341
19,AAGGTAGT,0.373
20,CTGACCCC,0.12
21,AGGGTATC,0.364
22,AAACCTGT,0.0581

row,Sequence,PBM E-score
1,AACCGGTT,0.348
2,TAGCTCGA,0.0239
3,TGGTACAA,0.146
4,ACGGTTGC,0.117
5,CCCCTGAC,0.113
6,AACCGCGT,0.227
7,CGGCTAGA,-0.178
8,CCTTGTTA,0.12
9,CGGGTACA,0.122
10,CCGGGTCA,0.316
11,CGGTCTAC,-0.149
12,CGGTACCA,0.303
13,TGAACACA,0.0543
14,AAGACCCC,0.323
15,GTAGGTAA,0.199
16,AAGGTAAC,0.432
17,GGAGGGTA,0.346
18,CGTTAGCC,-0.0813
19,ACCTGAAT,0.136
20,TAGGTTCA,0.175
21,CTGGGTCA,0.143
22,CGCTTTAG,-0.136

row,Sequence,PBM E-score
1,ACCACCCC,-0.00264
2,GAGATCCA,-0.0613
3,GCCACAAC,0.212
4,GGGTACAA,0.345
5,CCGCCCGG,0.0274
6,AGAAGTCT,-0.257
7,TAGAGTCA,-0.166
8,GAGTCAGA,-0.157
9,GGTCCTAC,-0.105
10,AGAACCAA,0.148
11,CACCACCC,0.186
12,ACGATATC,0.0333
13,ACCCCTGA,0.28
14,ACCAGCGC,-0.0562
15,CTAGACTC,-0.231
16,CTCCAGAC,-0.165
17,CGTCATTA,-0.145
18,ACGAGTTA,0.0684
19,GGAGGGAA,-0.213
20,GGTAATAA,0.338
21,AGCCAAGC,-0.307
22,AAGGTACG,0.0328

row,Sequence,PBM E-score
1,CGTTCCCA,-0.125
2,AACCTCAA,0.263
3,CCGGTGCG,0.0015
4,AAAGGGTC,0.363
5,AGGTTAGC,0.23
6,GTTAACCA,0.338
7,GTGAGTGA,-0.147
8,CGCCTTCA,-0.26
9,ACCAGTTA,0.206
10,CGTTAACA,0.00812
11,ACCTTGAG,0.354
12,CGACAACA,0.0946
13,ATTGTGGC,0.0557
14,AGAACCCA,0.19
15,ACATAACC,0.454
16,GGTAGTAC,0.248
17,GCCGCGAA,-0.0427
18,CCATAAAC,0.0419
19,GACCCGAA,0.175
20,CCCACTTA,-0.0455
